This is part of a sample that, as a whole, favours compounds with a hit. Of some 79,000 tested, about 15% had one in any assay. Values without a mark were called inactive. Activity calls are given as the source filed them. No stated cut-off is given here; in the data, active means growth inhibition above about 70%; inactive means the rest.
Columns and labels:
[1] = NCI Yeast Anticancer Drug Screen. Data for the rad50 strain (AID 155);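 further: 0% = growth of vehicle-only cultures of the same strain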; conditions: S. cerevisiae rad50 strain growth inhibition, hits give high values
Method in brief: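 Growth of the mutant yeast was measured after compound exposure and referenced to vehicle-treated cultures.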

[2] = NCI Yeast Anticancer Drug Screen. Data for the mec2-1 strain (AID 157); conditions: S. cerevisiae mec2-1 strain, hits give high values
Method in brief: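 Yeast mec2-1 mutant treated with compound. Readout: growth inhibition vs vehicle controls.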

[3] = NCI Yeast Anticancer Drug Screen. Data for the sgs1 mgt1 strain (AID 161);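 further: 0% = growth of cultures given vehicle only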; conditions: S. cerevisiae sgs1 mgt1 strain, hits give high values
Method in brief: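 Inhibition of yeast growth, normalised to vehicle-treated controls, is reported for a strain bearing genetic alterations in DNA damage repair.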

[4] = NCI Yeast Anticancer Drug Screen. Data for the cln2 rad14 strain (AID 165);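 further: 0% = growth equal to vehicle treated cultures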; conditions: S. cerevisiae cln2 rad14 strain, hits give high values
Method in brief: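 cln2 rad14 yeast strain; compound exposure; growth inhibition read vs vehicle controls.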

[5] = NCI Yeast Anticancer Drug Screen. Data for the bub3 strain (AID 167); conditions: S. cerevisiae bub3 mutant strain, hits give high values
Method in brief: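 Whole-cell yeast assay. The mutant strain was incubated with compounds, and growth inhibition was determined by comparison with vehicle-treated cells.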

[6] = NCI Yeast Anticancer Drug Screen. Data for the mlh1 rad18 strain (AID 175); conditions: S. cerevisiae mlh1 rad18 strain growth inhibition, hits give high values
Method in brief: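 Yeast w/ defined DNA-repair lesions; compound exposure; growth vs vehicle controls → % inhibition.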

[7] = at 5.0 µM (retest, dose inferred, filed as 0.5)
[8] = at 50.0 µM (retest, dose inferred, filed as 5.0)

Structure (SMILES)	growth inhibition [1, 7]	growth inhibition [1, 8]	growth inhibition ([1]; at 50.0 µM)	growth inhibition [2, 7]	growth inhibition [2, 8]	growth inhibition ([2]; at 50.0 µM)	growth inhibition [3, 7]	growth inhibition [3, 8]	growth inhibition ([3]; at 50.0 µM)	growth inhibition [4, 7]	growth inhibition [4, 8]	growth inhibition ([4]; at 50.0 µM)	growth inhibition [5, 7]	growth inhibition [5, 8]	growth inhibition ([5]; at 50.0 µM)	growth inhibition [6, 7]	growth inhibition [6, 8]	growth inhibition ([6]; at 50.0 µM)
Cc1c2cc[n+]([O-])cc2c(C)c2c1oc1ccccc12	65%	99% (active)	50.5%	34%	98% (active)	46.6%	13%	98% (active)	42.4%	23%	99% (active)	50.8%	32%	99% (active)	95.2% (active)	22%	98% (active)	55.1%
COc1ccc(C(C)(C)c2cc3c(cc2OCCO)OCO3)cc1	-1%	82% (active)	89.8% (active)	1%	90% (active)	92.2% (active)	4%	92% (active)	97% (active)	0%	70% (active)	60.1%	13%	90% (active)	90.2% (active)	1%	94% (active)	93.3% (active)
CC(=O)N1c2ccccc2Sc2c1ccc1ccccc21	10%	94% (active)	96% (active)	5%	95% (active)	96.8% (active)	11%	94% (active)	96.5% (active)	1%	94% (active)	95% (active)	6%	93% (active)	94.3% (active)	2%	92% (active)	96.7% (active)
Cc1cc2ccc(N)nc2[nH]c1=O	-7%	-4%	25.6%	-2%	-3%	27.2%	-4%	0%	10.3%	-3%	-1%	85.4% (active)	1%	5%	12.7%	-2%	1%	24.8%
COc1ccc(Cc2coc3ccccc3c2=O)cc1OC	-1%	12%	-0.55%	2%	10%	-2.5%	1%	18%	18.4%	0%	3%	3.8%	23%	68%	71.1% (active)	-3%	12%	0.95%
BrC1CCCCCC1	2%	10%	51.9%	3%	16%	34.5%	1%	22%	57.4%	6%	14%	27.4%	5%	35%	37%	6%	24%	81.7% (active)
COc1cc(/C=C/C(=N\NC(=O)c2ccccc2)c2sc(Nc3ccc(Cl)c(Cl)c3)nc2C)ccc1O	49%	49%	91.2% (active)	29%	29%	89.8% (active)	52%	52%	89.7% (active)	14%	14%	88.2% (active)	28%	28%	90.5% (active)	30%	30%	88.9% (active)
O=C(CSc1nnc(-c2ccc(N=Cc3ccc(Cl)cc3)cc2)o1)Nc1ccc(Cl)cc1Cl	14%	99% (active)	95.8% (active)	-1%	99% (active)	99.2% (active)	17%	100% (active)	95.9% (active)	27%	99% (active)	91.2% (active)	12%	100% (active)	98.5% (active)	30%	99% (active)	97.9% (active)
O=C(NNc1ccccc1)C(O)C(=O)C(O)C(O)C(O)CO (centres undefined)	1%	27%	9.45%	-1%	8%	21.9%	9%	6%	61.8%	-2%	14%	-14.1%	8%	34%	80% (active)	5%	28%	75.2% (active)
Cc1ccc(N=Nc2ccc(N)c3ccccc23)c(S(N)(=O)=O)c1	-4%	38%	27.1%	0%	24%	1.95%	-1%	51%	44.9%	-2%	29%	70.8% (active)	-6%	61%	22.2%	0%	61%	13.1%
C/C(=N\NC(=S)NC12CC3CC(CC(C3)C1)C2)c1ccccn1	5%	95% (active)	97% (active)	3%	97% (active)	97.9% (active)	6%	98% (active)	98% (active)	-5%	93% (active)	94.7% (active)	0%	97% (active)	97.1% (active)	-7%	97% (active)	97.3% (active)
CC1NS(=O)(=O)N(C)C1=O (centres undefined)	3%	-5%	3.05%	6%	3%	15.6%	5%	3%	-2.2%	0%	-13%	36.7%	6%	16%	8.55%	2%	-9%	-1.05%
CC1CCN(CCOC(=O)C(c2ccccc2)C2C=CCCC2)C1C (centres undefined)	16%	59%	81.1% (active)	45%	71% (active)	58.9%	53%	80% (active)	84.5% (active)	16%	53%	86.9% (active)	16%	50%	62%	54%	78% (active)	77.5% (active)

From PubChem BioAssay (NCI)
